This is an account of results in ChEMBL document CHEMBL2218924, “A broad activity screen in support of a chemogenomic map for kinase signalling research and drug discovery” (Biochem J, 2013).

In assay [1] the target is Homeodomain-interacting protein kinase 3 (Homo sapiens) (UniProt Q9H422). The settings on record: at 10 µM.
Assay [2] has as its target T1, Serine/threonine-protein kinase haspin (Homo sapiens) (UniProt Q8TF76).
T1 sequence (whole entry): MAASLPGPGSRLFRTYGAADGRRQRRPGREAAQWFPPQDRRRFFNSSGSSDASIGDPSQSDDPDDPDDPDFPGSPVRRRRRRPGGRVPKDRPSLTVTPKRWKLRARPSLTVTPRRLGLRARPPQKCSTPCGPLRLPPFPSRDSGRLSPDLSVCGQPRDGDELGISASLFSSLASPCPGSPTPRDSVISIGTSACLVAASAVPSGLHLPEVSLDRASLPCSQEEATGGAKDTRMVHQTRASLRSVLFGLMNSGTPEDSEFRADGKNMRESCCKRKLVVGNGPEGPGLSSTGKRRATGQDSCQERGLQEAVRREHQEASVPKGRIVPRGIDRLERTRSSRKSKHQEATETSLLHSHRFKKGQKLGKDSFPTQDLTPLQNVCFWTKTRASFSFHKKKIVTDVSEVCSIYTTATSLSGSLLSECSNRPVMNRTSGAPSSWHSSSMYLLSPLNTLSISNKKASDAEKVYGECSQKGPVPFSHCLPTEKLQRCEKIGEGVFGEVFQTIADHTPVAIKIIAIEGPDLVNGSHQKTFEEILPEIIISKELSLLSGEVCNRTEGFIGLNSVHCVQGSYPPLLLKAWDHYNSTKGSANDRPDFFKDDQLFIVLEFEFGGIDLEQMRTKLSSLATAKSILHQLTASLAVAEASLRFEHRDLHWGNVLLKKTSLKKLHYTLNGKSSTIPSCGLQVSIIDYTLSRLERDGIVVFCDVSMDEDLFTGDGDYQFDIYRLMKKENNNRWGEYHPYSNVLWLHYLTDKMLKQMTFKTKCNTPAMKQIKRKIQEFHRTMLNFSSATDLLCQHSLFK
To be noted: at 1 µM.

Assay [3] has as its target T1, Serine/threonine-protein kinase haspin (Homo sapiens). The settings on record: at 10 µM.
The target in assay [4] is Tyrosine-protein kinase HCK (Homo sapiens) (UniProt P08631). To be noted: at 1 µM.
Assay [5] shares this target. The settings on record: at 10 µM.
The target is the same in assay [6]. To be noted: at 1 µM. This is another data set of the same source.
For assay [7] the target is unchanged. The settings on record: at 10 µM. The source holds these as a separate data set.
Assay [8] has as its target Insulin-like growth factor 1 receptor (Homo sapiens) (UniProt P08069). The settings on record: at 1 µM.
For assay [9] the target is unchanged. To be noted: at 10 µM.
Assay [10] deals with T2, Protein kinase C zeta type (Homo sapiens) (UniProt Q05513).
T2 sequence (whole entry): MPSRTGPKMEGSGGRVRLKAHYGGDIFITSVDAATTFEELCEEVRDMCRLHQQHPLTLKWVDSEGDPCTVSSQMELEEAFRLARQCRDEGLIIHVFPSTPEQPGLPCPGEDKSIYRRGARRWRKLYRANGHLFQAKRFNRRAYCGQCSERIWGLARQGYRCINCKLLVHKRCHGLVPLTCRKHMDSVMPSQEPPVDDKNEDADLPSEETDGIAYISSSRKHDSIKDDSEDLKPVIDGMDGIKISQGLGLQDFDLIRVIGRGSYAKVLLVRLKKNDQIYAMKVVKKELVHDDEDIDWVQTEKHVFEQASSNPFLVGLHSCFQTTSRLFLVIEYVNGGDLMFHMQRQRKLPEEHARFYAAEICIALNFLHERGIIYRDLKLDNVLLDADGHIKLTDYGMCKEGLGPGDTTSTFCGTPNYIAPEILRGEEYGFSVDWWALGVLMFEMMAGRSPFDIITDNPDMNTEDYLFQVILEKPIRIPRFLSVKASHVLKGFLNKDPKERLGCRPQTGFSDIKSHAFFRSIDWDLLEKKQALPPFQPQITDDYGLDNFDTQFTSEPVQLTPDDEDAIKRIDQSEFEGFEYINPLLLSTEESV
The settings on record: at 10 µM.

Assay [11] deals with Protein kinase C eta type (Homo sapiens) (UniProt P24723). The settings on record: at 1 µM.
Assay [12] shares this target. The settings on record: at 10 µM.
In assay [13] the target is Protein kinase C theta type (Homo sapiens) (UniProt Q04759). To be noted: at 1 µM.
Assay [14] has the same target. The settings on record: at 10 µM.
The target in assay [15] is T3, Protein kinase C iota type (Homo sapiens) (UniProt P41743).
T3 sequence (whole entry): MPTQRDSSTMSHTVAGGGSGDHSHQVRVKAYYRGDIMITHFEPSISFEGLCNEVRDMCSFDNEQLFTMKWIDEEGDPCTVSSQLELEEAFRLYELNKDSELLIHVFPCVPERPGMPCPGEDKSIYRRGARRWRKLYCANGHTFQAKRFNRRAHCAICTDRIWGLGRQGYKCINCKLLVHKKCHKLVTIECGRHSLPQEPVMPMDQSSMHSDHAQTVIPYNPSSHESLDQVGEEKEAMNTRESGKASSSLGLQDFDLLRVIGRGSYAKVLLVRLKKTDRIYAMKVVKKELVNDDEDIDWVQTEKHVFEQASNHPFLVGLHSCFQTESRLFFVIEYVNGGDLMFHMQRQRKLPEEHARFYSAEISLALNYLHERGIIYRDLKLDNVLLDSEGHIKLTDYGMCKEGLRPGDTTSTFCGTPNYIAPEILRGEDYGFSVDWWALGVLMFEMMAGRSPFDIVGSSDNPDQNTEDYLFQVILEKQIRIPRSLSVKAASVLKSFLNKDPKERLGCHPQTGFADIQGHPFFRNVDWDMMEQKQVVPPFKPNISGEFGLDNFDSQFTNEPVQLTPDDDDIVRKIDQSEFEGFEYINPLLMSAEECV
To be noted: at 1 µM.

Assay [16] concerns the target T3, Protein kinase C iota type (Homo sapiens). To be noted: at 10 µM.
Assay [17] deals with T4, Serine/threonine-protein kinase D1 (Homo sapiens) (UniProt Q15139).
T4 sequence (whole entry): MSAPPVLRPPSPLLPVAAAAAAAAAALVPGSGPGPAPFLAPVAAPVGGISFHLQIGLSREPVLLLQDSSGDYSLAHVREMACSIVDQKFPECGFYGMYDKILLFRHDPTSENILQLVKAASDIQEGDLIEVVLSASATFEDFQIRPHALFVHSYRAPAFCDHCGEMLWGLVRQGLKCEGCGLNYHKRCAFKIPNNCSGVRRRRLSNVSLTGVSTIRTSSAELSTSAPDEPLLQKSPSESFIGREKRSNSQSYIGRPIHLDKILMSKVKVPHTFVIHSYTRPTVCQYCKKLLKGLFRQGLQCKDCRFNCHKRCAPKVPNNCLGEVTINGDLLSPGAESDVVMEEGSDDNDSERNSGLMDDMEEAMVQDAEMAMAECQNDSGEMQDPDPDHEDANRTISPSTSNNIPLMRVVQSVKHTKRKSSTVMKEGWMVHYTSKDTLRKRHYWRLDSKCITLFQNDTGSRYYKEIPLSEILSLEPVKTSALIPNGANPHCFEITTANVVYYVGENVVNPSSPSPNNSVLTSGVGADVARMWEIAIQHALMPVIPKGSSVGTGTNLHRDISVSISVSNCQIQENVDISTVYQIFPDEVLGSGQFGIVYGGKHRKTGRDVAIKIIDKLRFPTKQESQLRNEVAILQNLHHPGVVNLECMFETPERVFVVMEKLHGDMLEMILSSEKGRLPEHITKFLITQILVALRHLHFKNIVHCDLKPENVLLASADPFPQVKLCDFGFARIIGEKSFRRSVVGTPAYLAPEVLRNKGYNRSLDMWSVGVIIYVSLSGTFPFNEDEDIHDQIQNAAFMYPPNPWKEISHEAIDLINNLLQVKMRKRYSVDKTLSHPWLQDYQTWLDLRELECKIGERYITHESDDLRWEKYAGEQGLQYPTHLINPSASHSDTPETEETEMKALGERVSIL
The settings on record: at 1 µM.

Assay [18] concerns the target T4, Serine/threonine-protein kinase D1 (Homo sapiens). The settings on record: at 10 µM.
The target of assay [19] is T5, Serine/threonine-protein kinase D2 (Homo sapiens) (UniProt Q9BZL6).
T5 sequence (whole entry): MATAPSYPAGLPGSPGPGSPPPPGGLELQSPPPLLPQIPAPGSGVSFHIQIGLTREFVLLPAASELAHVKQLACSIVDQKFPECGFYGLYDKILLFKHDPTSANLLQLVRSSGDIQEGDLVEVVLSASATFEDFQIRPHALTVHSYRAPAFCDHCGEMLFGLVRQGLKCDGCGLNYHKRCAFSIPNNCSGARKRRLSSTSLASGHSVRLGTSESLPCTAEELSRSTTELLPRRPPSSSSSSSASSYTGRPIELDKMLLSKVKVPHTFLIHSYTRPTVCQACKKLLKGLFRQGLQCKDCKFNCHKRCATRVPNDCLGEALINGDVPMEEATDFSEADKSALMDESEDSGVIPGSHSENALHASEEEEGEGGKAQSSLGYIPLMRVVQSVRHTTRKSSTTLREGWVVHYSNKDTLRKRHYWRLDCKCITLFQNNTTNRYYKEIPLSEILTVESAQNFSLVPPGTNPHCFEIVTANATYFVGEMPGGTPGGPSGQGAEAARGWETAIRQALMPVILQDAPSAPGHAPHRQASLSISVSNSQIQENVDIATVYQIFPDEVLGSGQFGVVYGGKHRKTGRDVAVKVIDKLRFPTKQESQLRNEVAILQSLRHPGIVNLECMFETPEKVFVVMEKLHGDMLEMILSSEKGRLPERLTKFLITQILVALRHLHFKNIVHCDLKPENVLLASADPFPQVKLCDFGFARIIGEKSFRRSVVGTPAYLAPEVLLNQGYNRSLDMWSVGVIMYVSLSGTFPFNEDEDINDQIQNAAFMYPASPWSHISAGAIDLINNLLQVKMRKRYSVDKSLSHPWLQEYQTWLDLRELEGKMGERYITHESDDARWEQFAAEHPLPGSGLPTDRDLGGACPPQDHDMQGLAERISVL
To be noted: at 1 µM.

Assay [20] deals with T5, Serine/threonine-protein kinase D2 (Homo sapiens). The settings on record: at 10 µM.

Each structure is given as a SMILES string.

Chain of Protein kinase C theta type (Homo sapiens) (Q04759 whole entry, looked up): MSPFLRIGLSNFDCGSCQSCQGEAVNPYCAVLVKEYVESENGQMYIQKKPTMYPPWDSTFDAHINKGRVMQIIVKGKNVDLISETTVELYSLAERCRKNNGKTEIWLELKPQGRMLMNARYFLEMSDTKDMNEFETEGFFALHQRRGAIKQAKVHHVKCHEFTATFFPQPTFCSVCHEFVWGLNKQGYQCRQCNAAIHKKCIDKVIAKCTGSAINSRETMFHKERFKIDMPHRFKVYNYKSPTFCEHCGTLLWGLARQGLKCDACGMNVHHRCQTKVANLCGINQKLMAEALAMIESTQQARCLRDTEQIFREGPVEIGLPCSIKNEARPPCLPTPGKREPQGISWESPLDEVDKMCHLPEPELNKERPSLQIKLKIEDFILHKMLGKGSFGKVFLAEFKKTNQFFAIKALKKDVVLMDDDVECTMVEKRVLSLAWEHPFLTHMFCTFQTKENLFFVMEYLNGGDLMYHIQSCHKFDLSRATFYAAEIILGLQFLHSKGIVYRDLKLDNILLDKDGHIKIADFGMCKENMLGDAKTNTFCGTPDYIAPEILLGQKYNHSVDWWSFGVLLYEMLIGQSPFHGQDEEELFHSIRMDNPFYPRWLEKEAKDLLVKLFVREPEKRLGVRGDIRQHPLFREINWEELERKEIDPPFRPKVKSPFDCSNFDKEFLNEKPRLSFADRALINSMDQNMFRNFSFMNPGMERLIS
Chain of Protein kinase C eta type (Homo sapiens) (P24723 whole entry): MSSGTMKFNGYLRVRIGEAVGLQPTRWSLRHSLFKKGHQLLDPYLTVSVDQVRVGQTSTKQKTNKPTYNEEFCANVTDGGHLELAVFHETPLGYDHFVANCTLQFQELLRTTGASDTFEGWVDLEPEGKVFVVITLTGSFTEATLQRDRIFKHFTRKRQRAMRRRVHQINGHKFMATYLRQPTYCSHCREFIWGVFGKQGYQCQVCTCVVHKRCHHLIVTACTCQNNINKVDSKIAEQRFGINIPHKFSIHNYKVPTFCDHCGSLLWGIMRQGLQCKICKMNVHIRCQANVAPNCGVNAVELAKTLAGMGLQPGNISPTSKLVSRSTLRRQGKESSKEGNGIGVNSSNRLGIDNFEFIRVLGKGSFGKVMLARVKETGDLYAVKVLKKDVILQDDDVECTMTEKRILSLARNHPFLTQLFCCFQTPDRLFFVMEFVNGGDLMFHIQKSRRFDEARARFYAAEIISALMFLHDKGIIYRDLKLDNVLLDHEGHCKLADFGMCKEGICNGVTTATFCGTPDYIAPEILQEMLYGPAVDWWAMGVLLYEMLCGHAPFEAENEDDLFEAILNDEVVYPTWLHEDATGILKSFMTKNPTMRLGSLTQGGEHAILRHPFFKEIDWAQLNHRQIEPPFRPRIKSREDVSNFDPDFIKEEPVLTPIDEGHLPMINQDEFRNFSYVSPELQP
Chain of Tyrosine-protein kinase HCK (Homo sapiens) (P08631 2-526 limits assumed): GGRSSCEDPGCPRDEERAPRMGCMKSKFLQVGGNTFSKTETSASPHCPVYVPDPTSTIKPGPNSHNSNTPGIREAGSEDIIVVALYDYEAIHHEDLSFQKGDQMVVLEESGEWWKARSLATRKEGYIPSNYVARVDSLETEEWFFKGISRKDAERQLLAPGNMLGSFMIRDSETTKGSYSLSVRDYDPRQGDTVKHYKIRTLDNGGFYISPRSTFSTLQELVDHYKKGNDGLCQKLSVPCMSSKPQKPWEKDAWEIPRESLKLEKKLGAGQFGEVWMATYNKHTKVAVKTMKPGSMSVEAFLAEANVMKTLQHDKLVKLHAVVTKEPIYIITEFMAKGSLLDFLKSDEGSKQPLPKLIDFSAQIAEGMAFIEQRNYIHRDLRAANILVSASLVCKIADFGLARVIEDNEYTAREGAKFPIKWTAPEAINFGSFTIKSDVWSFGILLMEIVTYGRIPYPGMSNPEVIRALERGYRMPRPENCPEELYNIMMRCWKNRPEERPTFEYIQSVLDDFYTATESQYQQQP
Chain of Insulin-like growth factor 1 receptor (Homo sapiens) (P08069 31-736 limits assumed): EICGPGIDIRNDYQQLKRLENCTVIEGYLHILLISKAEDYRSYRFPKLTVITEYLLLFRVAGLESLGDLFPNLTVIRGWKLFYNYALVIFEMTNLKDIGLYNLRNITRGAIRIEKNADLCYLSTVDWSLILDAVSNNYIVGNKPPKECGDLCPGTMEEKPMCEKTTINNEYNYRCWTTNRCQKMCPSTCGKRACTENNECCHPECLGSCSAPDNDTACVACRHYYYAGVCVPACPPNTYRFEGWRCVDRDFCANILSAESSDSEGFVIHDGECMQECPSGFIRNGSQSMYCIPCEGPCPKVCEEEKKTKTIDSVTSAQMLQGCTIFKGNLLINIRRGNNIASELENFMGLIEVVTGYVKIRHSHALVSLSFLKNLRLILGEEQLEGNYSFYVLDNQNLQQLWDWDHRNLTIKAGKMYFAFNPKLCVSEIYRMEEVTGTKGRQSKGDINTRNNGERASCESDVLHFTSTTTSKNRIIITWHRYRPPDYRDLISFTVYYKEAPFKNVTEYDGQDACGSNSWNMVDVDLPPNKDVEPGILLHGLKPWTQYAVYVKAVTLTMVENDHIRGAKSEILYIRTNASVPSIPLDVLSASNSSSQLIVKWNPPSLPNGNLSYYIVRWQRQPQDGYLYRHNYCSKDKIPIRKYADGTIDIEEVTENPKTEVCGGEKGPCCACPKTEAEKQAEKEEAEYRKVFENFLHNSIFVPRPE
Chain of Insulin-like growth factor 1 receptor (Homo sapiens) (P08069 741-1367 limits assumed): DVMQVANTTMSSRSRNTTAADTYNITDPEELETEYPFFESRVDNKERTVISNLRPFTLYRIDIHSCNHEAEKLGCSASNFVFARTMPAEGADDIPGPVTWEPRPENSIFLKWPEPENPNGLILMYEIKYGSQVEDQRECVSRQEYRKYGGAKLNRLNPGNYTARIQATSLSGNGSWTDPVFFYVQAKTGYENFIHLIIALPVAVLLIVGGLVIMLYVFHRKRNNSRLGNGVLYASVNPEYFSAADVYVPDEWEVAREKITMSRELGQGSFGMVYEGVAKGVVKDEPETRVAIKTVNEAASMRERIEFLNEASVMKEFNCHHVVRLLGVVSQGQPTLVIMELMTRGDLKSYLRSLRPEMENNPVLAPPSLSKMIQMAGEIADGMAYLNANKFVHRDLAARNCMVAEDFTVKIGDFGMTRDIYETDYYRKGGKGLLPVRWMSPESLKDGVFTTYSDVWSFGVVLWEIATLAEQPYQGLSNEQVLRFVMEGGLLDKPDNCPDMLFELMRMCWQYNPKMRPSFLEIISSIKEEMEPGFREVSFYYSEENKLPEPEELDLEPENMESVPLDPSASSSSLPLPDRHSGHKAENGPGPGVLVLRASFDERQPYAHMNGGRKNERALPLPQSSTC
Chain of Homeodomain-interacting protein kinase 3 (Homo sapiens) (Q9H422 whole entry, looked up): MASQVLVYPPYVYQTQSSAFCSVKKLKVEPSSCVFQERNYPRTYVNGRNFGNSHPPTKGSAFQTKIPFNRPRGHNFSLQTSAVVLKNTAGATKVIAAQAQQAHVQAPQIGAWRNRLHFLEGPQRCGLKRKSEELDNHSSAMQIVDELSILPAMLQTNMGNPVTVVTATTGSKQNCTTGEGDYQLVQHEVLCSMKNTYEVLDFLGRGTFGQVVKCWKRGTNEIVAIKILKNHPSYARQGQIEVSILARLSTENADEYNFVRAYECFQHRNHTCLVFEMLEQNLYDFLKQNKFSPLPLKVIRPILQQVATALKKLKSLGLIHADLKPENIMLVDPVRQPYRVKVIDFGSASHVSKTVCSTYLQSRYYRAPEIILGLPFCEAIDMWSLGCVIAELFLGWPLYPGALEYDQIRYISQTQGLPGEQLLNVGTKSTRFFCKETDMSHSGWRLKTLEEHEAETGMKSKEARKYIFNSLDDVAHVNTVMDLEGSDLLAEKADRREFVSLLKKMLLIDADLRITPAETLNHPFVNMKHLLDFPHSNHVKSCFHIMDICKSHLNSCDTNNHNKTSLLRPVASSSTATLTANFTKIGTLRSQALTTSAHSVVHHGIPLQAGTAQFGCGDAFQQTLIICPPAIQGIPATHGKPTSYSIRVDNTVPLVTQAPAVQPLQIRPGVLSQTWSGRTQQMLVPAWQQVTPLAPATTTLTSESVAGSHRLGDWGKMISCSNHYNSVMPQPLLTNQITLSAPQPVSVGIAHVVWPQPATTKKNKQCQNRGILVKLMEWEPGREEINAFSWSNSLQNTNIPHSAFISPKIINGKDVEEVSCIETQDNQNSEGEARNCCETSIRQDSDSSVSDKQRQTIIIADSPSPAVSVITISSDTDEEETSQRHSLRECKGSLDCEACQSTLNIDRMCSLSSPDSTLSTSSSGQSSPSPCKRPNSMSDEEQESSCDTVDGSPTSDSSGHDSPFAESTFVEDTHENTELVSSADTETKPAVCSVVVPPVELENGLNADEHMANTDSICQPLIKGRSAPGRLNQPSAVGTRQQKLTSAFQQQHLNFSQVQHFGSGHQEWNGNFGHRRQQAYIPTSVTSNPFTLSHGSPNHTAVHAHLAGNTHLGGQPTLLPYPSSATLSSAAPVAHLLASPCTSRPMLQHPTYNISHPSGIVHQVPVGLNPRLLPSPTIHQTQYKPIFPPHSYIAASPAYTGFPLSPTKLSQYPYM

Turning to `COc1ccc(CNc2nc(N(CCO)CCO)nc3c2ncn3C(C)C)cc1`, the residual activity is 98% in assay [1]; 104% in assay [2]; 101% in assay [3]; 62% in assay [4]; 56% in assay [5]; 102% in assay [6]. Also, the residual activity in assay [7] was 91%; in assay [8], 90%; in assay [9], 129%; in assay [10] it was 95%; in [11] it was 83%; in [12], 83%. Further, the residual activity is 4% in assay [13]; 5% in [14]; 112% (inactive) in assay [15]; 108% in assay [16]; 91% in assay [17]; 71% in assay [18]. In addition, the results for the residual activity in assay [19] and in assay [20] were 101% and 93%, respectively.

Regarding `Cn1cc(/C=C2\C(=O)Nc3ccc(S(N)(=O)=O)cc32)c2ccccc21`, the residual activity in assay [1] stood at 32%; in assay [2], 101%; in assay [3], 50%; in assay [4], 26%; in assay [5], 5%; in assay [6], 56%. In addition, the residual activity stood at 47% in assay [7]; 118% in [8]; 114% in [9]; 109% in assay [10]; 96% in assay [11]; 98% in assay [12]. The residual activity was 84% in [13]; 49% in assay [14]; 110% (inactive) in assay [15]; 87% in assay [16]; 84% in assay [17]; 59% in [18]. The residual activity in assay [19] and in assay [20] was 103% in each case.

`CNc1cc2c(Nc3cccc(Br)c3)ncnc2cn1`: the residual activity in [1] stood at 96%; in assay [2] it was 109%; in assay [3], 53%; in assay [4], 68%; in assay [5], 30%; in [6], 62%. In addition, the residual activity in [7] amounted to 50%; in assay [8], 118%; in assay [9] it was 109%; in assay [10], 118%; in assay [11], 80%; in assay [12], 90%. For the same molecule, the residual activity in [13] is 100%; in assay [14], 94%; in [15] it was 94% (inactive); in assay [16], 102%; in [17] it was 86%; in [18] it was 49%. In addition, the results for the residual activity in assay [19] and in [20] were 104% and 98%, respectively.

The residual activity is the signal under treatment as a percentage of the control signal.
